The text below walks through data of PubChem BioAssay (Tox21).

Inconclusive results are not listed. Entries that show only a call come without a potency. Active and inactive are the calls of the source. Calls come from the whole dose curve; as a rule, active = well fitted cell-killing curve with a large enough effect in the repeat runs; inconclusive = weak or mixed curves, or effect the other way; inactive = no such curve, though single readings can be large or run the other way.
Potency is the fitted concentration of half-maximal effect.

A short description of the assay: qHTS assay for identifying genotoxic compounds that show differential cytotoxicity against isogenic chicken DT40 cell lines with known DNA damage response pathways - Rev3 mutant cell line (AID 743014). Note: nearly all actives have a fitted effect of over 55% in size. The note with it: chicken DT40 Rev3-/- viability, CellTiter-Glo, 40 h; series mostly up to 68.4 µM. From the text: National Center for Advancing Translational Sciences [NCATS]
NIH Chemical Genomics Center [NCGC]
U.S. Environmental Protection Agency [EPA]
National Institutes of Environmental Health Sciences [NIEHS]
National Toxicology Program [NTP]
U.S. Food and Drug Administration [FDA]
DNA repair pathways play a critical role in cellular homeostasis by repairing DNA damage induced by endogenous processes and xenobiotics. Isogenic chicken DT40 cell lines deficient in different DNA repair pathways can be used to identify genotoxic compounds and aid in characterizing the nature of the DNA damage induced. Two DNA repair-deficient cell lines with disrupted genes, Rad54/Ku70 or Rev3, were used to screen the Tox21 10K compound library. Possible genotoxicity was based on the presence of a significant increase in cytotoxicity in one or more of the DNA repair-deficient cell lines compared to that observed in the parental DNA repair-proficient cell line. CellTiter Glo viability assay (Promega, Madison, WI) was used to measure cell viability in these cells after compound treatment. This assay includes the data from the Rev3 mutant cell line.
Tox21 Assay Protocol Summary:
300 DT40 mutant cells in 5 uL/well were dispensed into white, solid-bottom 1536-well plates using a Multidrop Combi (ThermoFisher Scientific, Waltham, MA) dispenser. After the assay plates were incubated at 37 C/5% CO2 for approximately 0.5 hour, 23 nL of compounds dissolved in DMSO, positive controls or DMSO only was transferred into the assay plate by a pintool work station (Kalypsys, San Diego, CA). The assay plates were incubated at 37 C/5% CO2 for 40 hours. After 5 uL per well of CellTiter-Glo reagent was added into each well of the assay plates, the plates were incubated for 30 min at room temperature and the luminescence intensity of the plates was measured using a ViewLux (PerkinElmer, Shelton, CT) plate reader.
A general note: Quantitative high-throughput screening tests each substance at several concentrations.
For the compound `N#CC1(O)CCCCC1`, the Potency result is “inactive”.

On to `CN(C)CCn1nnnc1SCC1=C(C(=O)O)N2C(=O)[C@@H](NC(=O)Cc3csc(N)n3)[C@H]2SC1`, for which the Potency entry is “inactive”.

Consider `CC(C)CCCC(C)CCCC(C)CCCCC(C)CCCC(C)CCCC(C)C` (stereo not given), for which the Potency entry was “inactive”.

Take `CN(C)C(=O)Nc1ccccc1`: the Potency entry is “inactive”.

In the case of `CNc1ncnc2nc[nH]c12`, the Potency entry was “inactive”.

`COC(=O)C1=C(C)NC(C)=C(C(=O)OCC(C)=O)C1c1ccccc1[N+](=O)[O-]` (stereo not given): the Potency was 11.9 µM (active).

Turning to `O=[N+]([O-])c1ccc(CCO)cc1`, the Potency entry is “inactive”.

With `O=[N+]([O-])c1ccc(Oc2ccc([N+](=O)[O-])cc2)cc1`, the Potency entry is “inactive”.

For `OCc1ccccn1`, the Potency result was “inactive”.

Consider `COc1cccc(OC)c1`, for which the Potency entry was “inactive”.

As for `N#CCc1ccccc1[N+](=O)[O-]`, the Potency entry was “inactive”.

With `C=C(C)[C@@H]1CCC2=CC(=O)C[C@@H](C)[C@]2(C)C1`, the Potency result is “inactive”.

Take `C1C2OC2C2C1C1CC2C2OC12` (stereo not given): the Potency entry was “inactive”.

Take `COc1ccc(N=[N+]([O-])c2ccc(OC)cc2)cc1`: the Potency entry is “inactive”.

For `CCOC(=O)[C@H](CCc1ccccc1)N[C@@H](C)C(=O)N1CCC[C@H]1C(=O)O`, the Potency result was “inactive”.

As for `COCCOC(=O)CC#N`, the Potency result is “inactive”.

As to `CCCCCCCCCCCCCCC`, the Potency entry was “inactive”.

Consider `CN(C)N=Nc1ccccc1`, for which the Potency result was “inactive”.

For `Cc1ccccc1C(=O)O`, the Potency entry is “inactive”.

Regarding `CCCOCC(C)OCC(C)O` (stereo not given), the Potency entry was “inactive”.

Turning to `CCN1CCN(c2cc3c(cc2F)c(=O)c(C(=O)O)cn3C2CC2)CC1`, the Potency entry is “inactive”.

Turning to `CSc1nc(NC2CC2)nc(NC(C)(C)C)n1`, the Potency was 54.5 µM (active).

For the compound `CCCCN(CCO)CCO`, the Potency entry is “inactive”.

Turning to `Cc1ccc(N)cc1[N+](=O)[O-]`, the Potency result was “inactive”.

On to `COC(=O)c1ccc(C(=O)OC)c(C(=O)OC)c1`, for which the Potency entry is “inactive”.

Take `CC(C)N1C(=O)c2ccccc2C1=O`: the Potency entry is “inactive”.

For the compound `CC(C)(C)OC(=O)N1C[C@@H](F)C[C@H]1C(=O)O`, the Potency entry is “inactive”.

For the compound `O=C(O)Cc1cc(I)c(Oc2cc(I)c(O)c(I)c2)c(I)c1`, the Potency entry is “inactive”.

As for `O=C(O)C(O)[C@H](O)[C@@H](O)[C@H](O)[C@H](O)CO` (stereo not given in full), the Potency entry was “inactive”.

For `CN(C)C(=O)C(CCN1CCC(O)(c2ccc(Cl)cc2)CC1)(c1ccccc1)c1ccccc1`, the Potency is 10.6 µM (active).

Turning to `O=C(O)c1cccc(C(=O)O)n1`, the Potency result was “inactive”.

`CC(C)c1cccc(O)c1`: the Potency entry is “inactive”.

`Fc1ccccc1-c1ccccc1`: the Potency result was “inactive”.

For `CC/C=C\C#N`, the Potency result was “inactive”.

As to `Cc1nccn1CC1CCc2c(c3ccccc3n2C)C1=O` (stereo not given), the Potency result was “inactive”.

Take `CCCCCCCCCCCCI`: the Potency was 7.73 µM (active).

Turning to `CCCCCCCCC=O`, the Potency result was “inactive”.

As for `NC(=O)c1c(Cl)cccc1Cl`, the Potency result is “inactive”.

Turning to `CCCC(C)C(=O)O` (stereo not given), the Potency entry was “inactive”.

In the case of `CCC(C)OC(=O)N1CCCCC1CCO` (stereo not given), the Potency entry is “inactive”.
